The list is not random: actives were taken first. Their share in the collection is about 2.9%.
EPAC2 ant val: validation of human EPAC2 antagonists. AID 1645886. Q8WZA2. 1.7% of 16,000 active. EPAC2 Rap1B BODIPY-GDP exchange, fluorescence. Potency, µM (highest dose often 112 µM), inactives show top-dose activity, negative = inhibition, most hits filed as inhibitors;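 further: 100% = activation by cAMP agonist control; nearly all actives have a fitted effect of over 40% in size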
Target sequence (Q8WZA2 whole entry, looked up): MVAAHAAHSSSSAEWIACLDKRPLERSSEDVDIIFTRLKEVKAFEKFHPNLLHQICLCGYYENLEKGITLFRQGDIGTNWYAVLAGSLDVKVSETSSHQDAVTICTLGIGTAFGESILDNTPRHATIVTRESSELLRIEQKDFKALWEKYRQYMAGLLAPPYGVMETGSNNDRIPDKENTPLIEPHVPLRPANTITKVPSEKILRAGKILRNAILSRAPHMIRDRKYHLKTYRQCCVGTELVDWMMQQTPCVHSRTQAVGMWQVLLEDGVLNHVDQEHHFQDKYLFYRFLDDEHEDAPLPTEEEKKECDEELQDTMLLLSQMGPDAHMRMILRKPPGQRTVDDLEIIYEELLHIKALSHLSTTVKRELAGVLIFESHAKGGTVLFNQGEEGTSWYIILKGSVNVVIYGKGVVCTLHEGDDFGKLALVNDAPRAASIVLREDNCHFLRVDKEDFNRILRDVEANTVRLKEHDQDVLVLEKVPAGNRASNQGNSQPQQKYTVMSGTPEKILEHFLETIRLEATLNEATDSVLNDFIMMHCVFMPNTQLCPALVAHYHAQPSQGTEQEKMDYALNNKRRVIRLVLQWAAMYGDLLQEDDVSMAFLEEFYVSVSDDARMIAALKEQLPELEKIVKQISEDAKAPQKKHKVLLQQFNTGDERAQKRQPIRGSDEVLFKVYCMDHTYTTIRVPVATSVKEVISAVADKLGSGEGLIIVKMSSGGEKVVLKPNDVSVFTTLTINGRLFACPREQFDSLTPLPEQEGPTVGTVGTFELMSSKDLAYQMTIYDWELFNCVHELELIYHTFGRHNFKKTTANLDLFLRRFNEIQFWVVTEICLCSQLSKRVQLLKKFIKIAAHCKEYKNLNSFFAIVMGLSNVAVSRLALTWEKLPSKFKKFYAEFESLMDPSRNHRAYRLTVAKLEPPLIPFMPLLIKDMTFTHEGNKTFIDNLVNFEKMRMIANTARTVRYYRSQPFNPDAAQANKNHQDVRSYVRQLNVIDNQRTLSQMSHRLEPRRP
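Normalized against a 6.5 mM cAMP agonist control, compounds were tested on 100 nM EPAC2 exchanging Rap1B-bound BODIPY-GDP (250 nM) for 50 uM GDP. Fluorescence drop (ex 480, em 540 nm) was tracked at room temperature over 30 min at 5-min intervals.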
EPAC1 agonist: validation of human EPAC1 agonists | EPAC1 Rap1b BODIPY-GDP exchange, fluorescence | Potency, µM, for the others: max response, positive = active, actives largely listed as activators | O95398 | 1% of 16,000 active; further: nearly all actives have a fitted effect of over 70% in size
* = called active by the depositor; i = inactive; ? = inconclusive; . = no result given; ! = not active in a repeat; [ ] = another dose, or the depositor's remark. The call rests on the fitted dose curve; in most records, active means well fitted curve in the direction sought with a large enough effect; inconclusive means small, poorly fitted or top-dose-only effect, or another doubt; inactive means no such curve, though single readings can be large; an effect the other way counts as inactive or inconclusive. Unless noted, on the % scale 0 is the no-effect control and ±100 the full control effect; potency means the concentration at half of the fitted maximal effect.

SMILES | EPAC2 ant val | EPAC1 agonist
COc1cccc(Nc2ncc3nc(-c4ccc(F)cc4)c(=O)n(C)c3n2)c1 | -5% | -72%
COCCOC(=O)C1=C(C)NC(C)=C(C(=O)OC(C)C)C1c1cccc([N+](=O)[O-])c1 (centres undefined) | ? | 4%
O=C(NCCN1CCOCC1)c1cnn(-c2nccc(-c3cc4ccccc4o3)n2)c1C1CC1 | 12% | 10%
CO[C@H]1C[C@H](O[C@H]2[C@H](C)[C@@H](O[C@@H]3O[C@H](C)C[C@H](N(C)C)[C@H]3O)[C@@H](C)C[C@]3(CO3)C(=O)[C@H](C)[C@@H](O)[C@@H](C)[C@@H](C)OC(=O)[C@@H]2C)O[C@@H](C)[C@@H]1O | -35%[56.6 µM] | -4%
COc1ccccc1-c1ccnc(-n2ncc(C(=O)NCC3(N4CCOCC4)CCCC3)c2C)n1 | -12% | 9%
Cc1c(C)c2c(c(C)c1OC(=O)CCC(=O)OCCO)CC[C@@](C)(CCC[C@H](C)CCC[C@H](C)CCCC(C)C)O2 | 43% | -240%
CN1CCN(c2ncc3nc(CCc4ccccc4)c(=O)n(Cc4cccs4)c3n2)CC1 | -20% | 100µM*
CCC1(C2CCN(Cc3ccc(C)s3)CC2)NC(=O)N(CC2COc3ccccc3O2)C1=O (centres undefined) | ? | -12%
C=C1CCC(O)C/C1=C\C=C1/CCCC2(C)C1CCC2C(C)/C=C/C(C)C(C)C (centres undefined) | 50µM* | -72%
COc1ccc(SC[C@H](C)CN2CC[C@H](O)CCC2=O)cc1 | -5% | 20%
Cc1nnsc1C(=O)NCC1Cc2cccc(-c3ncccn3)c2O1 (centres undefined) | -26% | -1%
CCC1C(=O)NCCN1Cc1ccc2c(c1)CN(Cc1cccc(OC)c1OC)CCO2 (centres undefined) | -6% | 7%
CCc1oc2ccccc2c1C(=O)c1cc(Br)c(O)c(Br)c1 | 45µM* | -42%
Brc1c(Br)c(Br)c2[nH]cnc2c1Br | -1% | -9%
Cc1ncc2c(c1CNC(=O)c1ccc3c(c1)OCO3)CCN(C(=O)c1ccoc1)C2 | -1% | -1%
COc1ccc(-c2nc3cnc(Oc4ccccc4)nc3n(CCC#N)c2=O)cc1 | -28% | ?
OCC(O)COc1ccc(Cl)cc1 (centres undefined) | -13% | -5%
c1ccc(-c2csc(-c3nc4ccccc4[nH]3)n2)cc1 | -15% | ?
COc1cccc(Nc2ncc3nc(-c4cc(F)cc(F)c4)c(=O)n(CCC#N)c3n2)c1 | ? | 112µM*
FC(F)OC(Cl)C(F)(F)F (centres undefined) | i | 35µM*
COCCOC(=O)C1=C(C)NC(C)=C(C(=O)OC(C)C)[C@@H]1c1cccc([N+](=O)[O-])c1 | 50µM* | 0%
O=C[C@H](O)[C@@H](O)[C@@H](O)[C@H](O)CO | -1% | -42%
COc1ccccc1CNc1nc(-c2cccnc2)nc2ccccc12 | -22% | 89µM*
CCC[C@@]1(CCc2ccccc2)CC(O)=C([C@H](CC)c2cccc(NS(=O)(=O)c3ccc(C(F)(F)F)cn3)c2)C(=O)O1 | . | 23%
CCCCC[C@H]1CN(Cc2ccccc2)C(=O)[C@@H]1CC(=O)NCc1ccc(OC)cc1 | 22µM* | -82%
SMILES | EPAC2 ant val | EPAC1 agonist
CC1=C(C(=O)OC(C)C)C(c2cccc([N+](=O)[O-])c2)C(C(=O)OC2CN(C(c3ccccc3)c3ccccc3)C2)=C(N)N1 (centres undefined) | 1% | 100µM*
N#CCCn1c(=O)cnc2cnc(OCc3ccccc3)nc21 | -25% | 11%
COc1ccc(C(=O)N2CCC3(CCCN(c4cccc(-c5ccccc5)c4)C3)CC2)cc1 | -9% | 100µM*
COc1ccc(C(=O)N2CCC3(CCCN(c4ccccc4)C3)CC2)cc1 | -20% | -20%
O=c1c(-c2ccccc2)nc2cnc(Nc3ccccc3)nc2n1Cc1cccs1 | 11% | 112µM*
COc1ccc(-c2nc3cnc(Nc4cccc(OC)c4)nc3n(CCC#N)c2=O)cc1 | 3% | 100µM*
COCCn1c(=O)c(-c2cccs2)nc2cnc(Nc3ccccc3)nc21 | 71% | 100µM*
CCc1nc2cc(C(=O)N3CCC[C@H]3C(=O)OC)cc(NC(=O)c3ccccc3OC)c2n1C | -21% | 1%
CN(C)c1ccc(C(=C2C=CC(=[N+](C)C)C=C2)c2ccccc2)cc1 | -1% | -10%
c1ccc(CCNc2nc(-c3ccccc3)cs2)cc1 | -14% | 100µM*
CC(C)NC(=O)[C@@H]1C[C@@H](Sc2nc3ccccc3[nH]2)CN1C1Cc2ccccc2C1 | -25% | 27%
CCC(C)[C@H]1O[C@]2(C=C[C@@H]1C)C[C@@H]1C[C@@H](C/C=C(\C)[C@@H](O[C@H]3C[C@H](OC)[C@@H](O[C@H]4C[C@H](OC)[C@H](NC(C)=O)[C@H](C)O4)[C@H](C)O3)[C@@H](C)/C=C/C=C3\CO[C@@H]4[C@H](O)C(C)=C[C@@H](C(=O)O1)[C@]34O)O2 (some centres undefined) | -8% | -10%
O=c1c(-c2ccccc2)nc2cnc(N3CCNCC3)nc2n1Cc1ccc(F)cc1 | -14% | -10%
O=C(CN1Cc2ccccc2OC(c2ccsc2)C1)N1CCC(c2nc3ccccc3[nH]2)CC1 (centres undefined) | -18% | 11%

Compound activity: PubChem, National Center for Advancing Translational Sciences (NCATS)
